Results as given in the supplement of paper PMC10849652.
The full data set covers some 8,800 targets. This sample favours those with a hit. About 0.5% of all pairs of compound and target were hits.

How the values were obtained:
Test in all cases: log2 fold change, soluble protein after heating vs DMSO (PISA); higher = thermal stabilisation; K562 lysate, 10 uM; active = over 0.2 and 3.5 SD of the protein, either way, in both replicates (recomputed)
[1] = compound: NCC(=O)Nc1ccc(-n2nc(C(F)(F)F)cc2-c2ccc3c(ccc4ccccc43)c2)cc1
Summary of the method: (§1)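 Thermal stability, expressed as log-two fold change relative to solvent controls, is given from duplicates. Crude K562 extract in PBS pH 7.4 with 1 mM MgCl2, at 1 mg/mL protein, was treated with 10 μM compound for 30 min and heated in aliquots for 3 min across 48°C-58°C. After pooling, adjustment to 0.5% NP-40 at 4°C and centrifugation at 21,000xg for 90 min, supernatant protein was measured by TMTpro 16plex LC-MS/MS with channel sums equalised.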

vorinostat = compound: O=C(CCCCCCC(=O)Nc1ccccc1)NO [vorinostat]
Summary of the method: as §1

silmitasertib = compound: O=C(O)c1ccc2c(c1)nc(Nc1cccc(Cl)c1)c1ccncc12 [silmitasertib]
Summary of the method: as §1

[2] = compound: O=C1NC(=O)C(c2cnc3ccccn23)=C1c1cn2c3c(cc(F)cc13)CN(C(=O)N1CCCCC1)CC2
Summary of the method: as §1

entospletinib = compound: c1cn2cc(-c3ccc4cn[nH]c4c3)nc(Nc3ccc(N4CCOCC4)cc3)c2n1 [entospletinib]
Summary of the method: as §1

Measured: log2 fold change

STK3 isoform 2 (UniProt Q13188)
inactive: [1] 0.034 | vorinostat -0.05 | silmitasertib 0.022 | [2] 0.025 | entospletinib -0.003

SMAP2 (UniProt Q8WU79)
Chain of UniProt Q8WU79 (Q8WU79 whole entry, looked up): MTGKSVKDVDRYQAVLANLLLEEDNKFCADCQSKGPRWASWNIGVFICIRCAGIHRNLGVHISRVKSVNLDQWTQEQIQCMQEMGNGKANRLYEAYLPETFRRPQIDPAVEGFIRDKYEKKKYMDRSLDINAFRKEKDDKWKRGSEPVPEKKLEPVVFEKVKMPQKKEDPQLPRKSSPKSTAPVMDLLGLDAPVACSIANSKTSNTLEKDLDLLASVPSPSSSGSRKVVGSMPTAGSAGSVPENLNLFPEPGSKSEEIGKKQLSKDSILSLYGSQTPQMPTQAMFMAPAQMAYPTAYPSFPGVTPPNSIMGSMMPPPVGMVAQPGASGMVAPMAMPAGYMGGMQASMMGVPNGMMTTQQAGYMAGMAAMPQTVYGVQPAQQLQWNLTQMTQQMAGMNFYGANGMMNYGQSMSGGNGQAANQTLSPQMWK
inactive: [1] 0 | vorinostat -0.032 | silmitasertib 0.017 | [2] -0.04 | entospletinib -0.028

SLC12A6 (UniProt Q9UHW9)
inactive: [1] 0.009 | vorinostat 0.15 | silmitasertib -0.045 | [2] 0.003 | entospletinib 0.013

SRSF2 (UniProt Q01130)
Chain of UniProt Q01130 (Q01130 whole entry, looked up): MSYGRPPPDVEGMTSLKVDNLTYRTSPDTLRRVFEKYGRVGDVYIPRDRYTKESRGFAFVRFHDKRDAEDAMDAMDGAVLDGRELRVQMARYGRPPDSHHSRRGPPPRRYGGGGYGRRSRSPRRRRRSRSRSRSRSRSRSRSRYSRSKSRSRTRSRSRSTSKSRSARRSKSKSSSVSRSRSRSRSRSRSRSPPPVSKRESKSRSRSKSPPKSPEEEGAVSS
inactive: [1] 0.023 | vorinostat 0.087 | silmitasertib -0.017 | [2] -0.043 | entospletinib -0.055

SLC27A4 (UniProt Q6P1M0)
active: vorinostat -0.257
inactive: [1] -0.127 | silmitasertib 0.016 | [2] -0.002 | entospletinib 0.07

SPAG5 (UniProt Q96R06)
active: vorinostat -0.298
inactive: [1] 0.038 | silmitasertib 0.042 | [2] -0.007 | entospletinib 0.008

SH3GL1 (UniProt Q99961)
Chain of UniProt Q99961 (Q99961 whole entry, looked up): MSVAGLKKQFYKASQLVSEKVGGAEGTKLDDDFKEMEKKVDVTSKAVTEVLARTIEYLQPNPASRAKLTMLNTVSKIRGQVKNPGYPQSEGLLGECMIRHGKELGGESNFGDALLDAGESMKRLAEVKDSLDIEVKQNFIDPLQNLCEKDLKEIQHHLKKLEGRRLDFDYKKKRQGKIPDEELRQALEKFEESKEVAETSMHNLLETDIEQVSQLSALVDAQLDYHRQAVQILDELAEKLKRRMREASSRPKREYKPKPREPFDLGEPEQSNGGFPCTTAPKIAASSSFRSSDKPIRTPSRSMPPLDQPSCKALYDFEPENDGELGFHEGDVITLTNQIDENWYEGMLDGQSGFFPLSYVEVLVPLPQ
inactive: [1] -0.012 | silmitasertib 0 | [2] 0.009 | entospletinib -0.004
active: vorinostat -0.245

SQLE (UniProt Q14534)
Chain of UniProt Q14534 (Q14534 whole entry, looked up): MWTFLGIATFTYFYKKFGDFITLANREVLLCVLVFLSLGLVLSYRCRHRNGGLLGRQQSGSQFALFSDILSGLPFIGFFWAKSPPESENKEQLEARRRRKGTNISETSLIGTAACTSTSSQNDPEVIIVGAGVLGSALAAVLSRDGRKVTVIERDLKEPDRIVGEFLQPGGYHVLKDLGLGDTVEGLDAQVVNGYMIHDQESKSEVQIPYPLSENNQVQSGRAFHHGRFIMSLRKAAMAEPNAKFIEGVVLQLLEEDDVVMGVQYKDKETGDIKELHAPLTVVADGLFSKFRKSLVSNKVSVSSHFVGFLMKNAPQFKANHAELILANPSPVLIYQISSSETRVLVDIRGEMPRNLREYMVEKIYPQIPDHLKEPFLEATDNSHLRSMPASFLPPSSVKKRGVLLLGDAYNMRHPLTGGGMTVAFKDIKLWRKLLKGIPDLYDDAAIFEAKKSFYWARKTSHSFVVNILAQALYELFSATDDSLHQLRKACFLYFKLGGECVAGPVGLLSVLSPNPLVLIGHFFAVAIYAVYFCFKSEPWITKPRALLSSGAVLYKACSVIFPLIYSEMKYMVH
inactive: [1] 0.01 | vorinostat 0.103 | silmitasertib -0.056 | [2] -0.042 | entospletinib 0.029

STK38 (UniProt Q15208)
inactive: [1] 0.021 | silmitasertib 0.16 | [2] -0.029 | entospletinib 0
active: vorinostat -0.424

TAPT1 (UniProt Q6NXT6)
inactive: [1] 0.023 | vorinostat 0.09 | silmitasertib 0.007 | [2] 0.023 | entospletinib 0.001

TARBP2 (UniProt Q15633)
active: vorinostat -0.519
inactive: [1] -0.017 | silmitasertib 0.024 | [2] -0.03 | entospletinib -0.002

SNRPD2 (UniProt P62316)
inactive: [1] 0 | vorinostat 0.147 | silmitasertib -0.021 | [2] 0.015 | entospletinib 0.001

SP1 (UniProt P08047)
Chain of UniProt P08047 (P08047 whole entry, looked up): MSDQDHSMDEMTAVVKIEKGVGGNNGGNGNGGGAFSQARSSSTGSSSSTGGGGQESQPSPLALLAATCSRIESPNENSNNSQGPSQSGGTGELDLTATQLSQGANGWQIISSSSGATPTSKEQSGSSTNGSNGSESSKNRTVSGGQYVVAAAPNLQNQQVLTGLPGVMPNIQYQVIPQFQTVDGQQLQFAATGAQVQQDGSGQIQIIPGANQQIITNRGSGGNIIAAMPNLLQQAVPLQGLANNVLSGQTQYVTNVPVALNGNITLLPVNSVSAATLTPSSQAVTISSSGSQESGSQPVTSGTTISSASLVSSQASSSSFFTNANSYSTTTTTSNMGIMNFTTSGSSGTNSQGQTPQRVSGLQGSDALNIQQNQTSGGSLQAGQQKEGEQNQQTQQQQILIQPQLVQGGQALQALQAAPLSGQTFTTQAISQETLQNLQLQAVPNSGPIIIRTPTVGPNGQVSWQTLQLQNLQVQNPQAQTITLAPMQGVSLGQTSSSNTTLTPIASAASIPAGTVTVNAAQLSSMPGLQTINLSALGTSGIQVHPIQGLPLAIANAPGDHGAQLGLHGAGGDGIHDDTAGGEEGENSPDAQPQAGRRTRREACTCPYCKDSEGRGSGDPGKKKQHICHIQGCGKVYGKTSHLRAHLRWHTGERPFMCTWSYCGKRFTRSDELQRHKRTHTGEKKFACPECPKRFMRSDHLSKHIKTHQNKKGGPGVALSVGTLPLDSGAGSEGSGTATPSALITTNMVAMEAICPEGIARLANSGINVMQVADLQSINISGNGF
inactive: [1] 0.001 | silmitasertib -0.045 | [2] 0.081 | entospletinib -0.006
active: vorinostat -0.376

SSNA1 (UniProt O43805)
Chain of UniProt O43805 (O43805 whole entry, looked up): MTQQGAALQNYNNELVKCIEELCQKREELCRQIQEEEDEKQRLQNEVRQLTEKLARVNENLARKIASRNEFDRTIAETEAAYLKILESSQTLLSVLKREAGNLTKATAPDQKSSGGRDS
inactive: [1] -0.036 | silmitasertib 0 | [2] -0.023 | entospletinib -0.065
active: vorinostat -0.34

SSBP3 (UniProt Q9BWW4)
Chain of UniProt Q9BWW4 (Q9BWW4 whole entry, looked up): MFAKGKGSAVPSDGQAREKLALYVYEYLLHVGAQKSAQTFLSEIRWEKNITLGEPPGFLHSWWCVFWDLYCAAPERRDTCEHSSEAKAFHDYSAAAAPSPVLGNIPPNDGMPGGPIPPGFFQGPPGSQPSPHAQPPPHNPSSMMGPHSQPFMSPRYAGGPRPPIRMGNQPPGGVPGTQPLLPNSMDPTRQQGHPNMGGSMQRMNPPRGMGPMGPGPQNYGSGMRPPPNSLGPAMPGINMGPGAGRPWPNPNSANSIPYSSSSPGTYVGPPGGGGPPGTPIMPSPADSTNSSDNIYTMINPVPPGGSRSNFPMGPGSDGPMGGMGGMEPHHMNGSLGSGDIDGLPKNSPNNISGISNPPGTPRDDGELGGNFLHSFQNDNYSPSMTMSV
inactive: [1] -0.085 | vorinostat 0.061 | silmitasertib -0.005 | [2] 0.088 | entospletinib 0.009

SYPL1 (UniProt Q16563)
Chain of UniProt Q16563 (Q16563 whole entry, looked up): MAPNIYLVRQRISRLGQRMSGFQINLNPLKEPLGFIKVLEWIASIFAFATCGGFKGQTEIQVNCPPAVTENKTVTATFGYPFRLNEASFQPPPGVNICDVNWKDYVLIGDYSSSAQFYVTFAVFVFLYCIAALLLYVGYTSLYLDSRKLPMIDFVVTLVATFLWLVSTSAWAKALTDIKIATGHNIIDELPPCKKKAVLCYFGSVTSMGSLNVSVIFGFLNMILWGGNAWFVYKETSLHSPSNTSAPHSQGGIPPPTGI
inactive: [1] -0.003 | vorinostat 0.005 | silmitasertib -0.03 | [2] -0.02 | entospletinib 0.014

SPATA5L1 (UniProt Q9BVQ7)
active: vorinostat -0.408
inactive: [1] 0.029 | silmitasertib 0.138 | [2] 0.035 | entospletinib -0.021

SPHK1 isoform 2 (UniProt Q9NYA1)
Chain of UniProt Q9NYA1 (Q9NYA1 whole entry, looked up): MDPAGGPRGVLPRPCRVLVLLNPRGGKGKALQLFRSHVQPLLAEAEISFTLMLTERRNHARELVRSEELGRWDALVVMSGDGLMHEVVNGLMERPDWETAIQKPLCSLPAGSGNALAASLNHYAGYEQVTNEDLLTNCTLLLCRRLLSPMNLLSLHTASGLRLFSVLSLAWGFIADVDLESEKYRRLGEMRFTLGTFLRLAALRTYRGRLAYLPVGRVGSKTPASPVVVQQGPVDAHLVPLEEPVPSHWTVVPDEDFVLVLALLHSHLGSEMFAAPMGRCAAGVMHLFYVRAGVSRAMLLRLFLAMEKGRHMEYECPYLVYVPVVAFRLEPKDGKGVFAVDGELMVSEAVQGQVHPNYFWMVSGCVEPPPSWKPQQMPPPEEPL
inactive: [1] 0.091 | vorinostat -0.408 | silmitasertib 0.089 | [2] -0.167 | entospletinib 0.032

TARDBP (UniProt Q13148)
active: vorinostat -0.44
inactive: [1] 0.044 | silmitasertib 0.086 | [2] -0.268 | entospletinib -0.027

SLC20A1 (UniProt Q8WUM9)
Chain of UniProt Q8WUM9 (Q8WUM9 whole entry, looked up): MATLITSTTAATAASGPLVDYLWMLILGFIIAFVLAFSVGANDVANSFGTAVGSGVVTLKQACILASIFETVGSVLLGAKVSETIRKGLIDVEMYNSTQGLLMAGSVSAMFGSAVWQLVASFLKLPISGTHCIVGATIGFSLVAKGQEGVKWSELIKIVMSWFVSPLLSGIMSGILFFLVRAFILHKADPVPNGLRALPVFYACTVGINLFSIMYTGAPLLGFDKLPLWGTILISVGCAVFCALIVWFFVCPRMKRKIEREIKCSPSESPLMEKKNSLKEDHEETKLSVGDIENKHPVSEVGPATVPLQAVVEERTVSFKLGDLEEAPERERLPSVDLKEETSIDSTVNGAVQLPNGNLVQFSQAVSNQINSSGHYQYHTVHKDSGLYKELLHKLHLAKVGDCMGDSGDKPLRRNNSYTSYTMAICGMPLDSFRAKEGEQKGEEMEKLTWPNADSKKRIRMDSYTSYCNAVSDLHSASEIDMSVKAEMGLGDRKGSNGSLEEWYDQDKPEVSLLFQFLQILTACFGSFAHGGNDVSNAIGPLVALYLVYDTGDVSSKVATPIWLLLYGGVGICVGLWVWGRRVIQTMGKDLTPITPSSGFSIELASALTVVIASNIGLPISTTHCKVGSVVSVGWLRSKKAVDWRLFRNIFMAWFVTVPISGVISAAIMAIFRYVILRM
inactive: [1] 0 | vorinostat 0.062 | silmitasertib -0.05 | [2] 0.021 | entospletinib 0.064

SFN (UniProt P31947)
Chain of UniProt P31947 (P31947 whole entry, looked up): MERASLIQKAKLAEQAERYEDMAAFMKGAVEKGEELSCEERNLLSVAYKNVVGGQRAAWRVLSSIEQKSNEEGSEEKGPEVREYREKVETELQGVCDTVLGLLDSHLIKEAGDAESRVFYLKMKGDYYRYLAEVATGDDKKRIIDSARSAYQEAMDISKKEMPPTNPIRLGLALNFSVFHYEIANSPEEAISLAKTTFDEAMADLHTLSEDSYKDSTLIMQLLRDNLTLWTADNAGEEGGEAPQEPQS
inactive: [1] -0.001 | vorinostat 0.107 | silmitasertib -0.032 | [2] -0.026 | entospletinib 0.045

SH3BP5L (UniProt Q7L8J4)
inactive: [1] -0.003 | vorinostat -0.025 | silmitasertib -0.068 | [2] 0.051 | entospletinib 0.009

SKP2 (UniProt Q13309)
Chain of UniProt Q13309 (Q13309 whole entry, looked up): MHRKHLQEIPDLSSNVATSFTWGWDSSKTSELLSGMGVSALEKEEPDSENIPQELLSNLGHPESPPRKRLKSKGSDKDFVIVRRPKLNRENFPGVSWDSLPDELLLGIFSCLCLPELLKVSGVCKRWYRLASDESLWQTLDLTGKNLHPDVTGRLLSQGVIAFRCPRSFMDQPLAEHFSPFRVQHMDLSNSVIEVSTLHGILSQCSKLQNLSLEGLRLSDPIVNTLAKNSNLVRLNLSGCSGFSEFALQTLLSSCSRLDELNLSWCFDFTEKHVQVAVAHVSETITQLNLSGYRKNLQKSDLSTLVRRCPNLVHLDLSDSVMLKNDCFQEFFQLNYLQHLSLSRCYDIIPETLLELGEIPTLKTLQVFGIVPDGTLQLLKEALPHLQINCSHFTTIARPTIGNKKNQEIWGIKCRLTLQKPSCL
inactive: [1] -0.07 | vorinostat -0.203 | silmitasertib 0.012 | [2] 0.009 | entospletinib -0.103

SMARCAD1 isoform 2 (UniProt Q9H4L7)
active: vorinostat -0.27
inactive: [1] -0.005 | silmitasertib 0.012 | [2] 0.014 | entospletinib 0.013

SLC40A1 (UniProt Q9NP59)
inactive: [1] 0.005 | vorinostat 0.046 | silmitasertib 0 | [2] -0.016 | entospletinib 0.022
